High-throughput results as filed in PubChem BioAssay.
KDM5B inhibitor: blocks human KDM5B histone demethylase activity | KDM5B demethylase, FDH-coupled NADH fluorescence (FDH is formaldehyde dehydrogenase) | actives 2.6% (n = 220,000) | Q9UGL1 | Potency, µM (top dose mostly 57.7 µM), usual class: inhibitors; active = well fitted inhibition curve with a large enough effect; also: nearly all actives have a fitted effect of over 70% in size
Target sequence (Q9UGL1 whole entry, looked up): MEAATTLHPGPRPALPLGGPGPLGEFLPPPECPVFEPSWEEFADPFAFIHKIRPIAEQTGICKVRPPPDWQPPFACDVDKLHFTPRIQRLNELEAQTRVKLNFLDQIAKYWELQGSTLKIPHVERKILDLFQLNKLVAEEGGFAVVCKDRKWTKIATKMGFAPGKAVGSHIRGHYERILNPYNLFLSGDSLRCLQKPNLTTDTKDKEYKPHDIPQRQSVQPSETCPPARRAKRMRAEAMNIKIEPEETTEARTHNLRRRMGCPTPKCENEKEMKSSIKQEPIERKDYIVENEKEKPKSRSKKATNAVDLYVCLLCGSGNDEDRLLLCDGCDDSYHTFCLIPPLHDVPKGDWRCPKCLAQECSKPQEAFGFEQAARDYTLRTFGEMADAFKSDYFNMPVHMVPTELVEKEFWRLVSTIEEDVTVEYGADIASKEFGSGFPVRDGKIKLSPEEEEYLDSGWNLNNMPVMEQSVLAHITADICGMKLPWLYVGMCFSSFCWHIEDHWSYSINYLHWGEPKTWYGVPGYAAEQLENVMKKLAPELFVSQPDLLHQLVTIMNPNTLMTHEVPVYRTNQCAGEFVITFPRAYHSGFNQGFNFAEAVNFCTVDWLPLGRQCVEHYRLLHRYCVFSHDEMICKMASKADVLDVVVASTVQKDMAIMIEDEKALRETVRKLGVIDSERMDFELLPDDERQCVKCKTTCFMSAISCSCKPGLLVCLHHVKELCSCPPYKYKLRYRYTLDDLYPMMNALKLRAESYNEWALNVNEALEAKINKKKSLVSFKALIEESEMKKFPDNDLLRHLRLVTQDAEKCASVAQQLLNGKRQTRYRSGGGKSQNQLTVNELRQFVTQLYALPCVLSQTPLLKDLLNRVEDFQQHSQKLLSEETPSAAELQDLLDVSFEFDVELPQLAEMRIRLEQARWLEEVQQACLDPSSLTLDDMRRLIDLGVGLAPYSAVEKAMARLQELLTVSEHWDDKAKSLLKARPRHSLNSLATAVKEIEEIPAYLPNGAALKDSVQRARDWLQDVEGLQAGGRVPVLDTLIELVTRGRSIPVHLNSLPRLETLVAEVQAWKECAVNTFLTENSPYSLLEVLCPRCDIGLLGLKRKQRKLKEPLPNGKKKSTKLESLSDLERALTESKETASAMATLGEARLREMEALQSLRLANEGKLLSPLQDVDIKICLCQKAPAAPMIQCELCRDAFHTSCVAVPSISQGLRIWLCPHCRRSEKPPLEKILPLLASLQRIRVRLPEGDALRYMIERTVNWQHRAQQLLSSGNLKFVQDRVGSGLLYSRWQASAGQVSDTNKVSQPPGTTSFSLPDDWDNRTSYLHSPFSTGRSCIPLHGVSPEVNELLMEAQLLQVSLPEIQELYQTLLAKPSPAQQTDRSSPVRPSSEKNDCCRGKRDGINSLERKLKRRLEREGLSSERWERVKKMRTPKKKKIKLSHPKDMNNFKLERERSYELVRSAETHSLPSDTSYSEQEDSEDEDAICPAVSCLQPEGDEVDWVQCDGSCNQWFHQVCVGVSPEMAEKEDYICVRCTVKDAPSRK
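Here, H3K4me3 peptide (12.5 µM in substrate mix) is demethylated by KDM5BΔAP, 200 nM final, after 10 min compound exposure. Formaldehyde product is coupled through FDH (0.25 U/mL in mix) to NADH fluorescence; 30-min ΔRFU feeds dose-response curves.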
Of the large screens only hits and unclear results are named; the others gave an inactive call; ! = a repeat was not active. The entries come from a sample that favours hits as a whole.

CCOc1ccc(NC(=O)C2CCN(c3ccc(C#N)cn3)CC2)cc1	none
O=C(CC1CCCN(c2cnn(CC3CC3)c(=O)c2)C1)NCc1ccc(F)cc1 (stereo not drawn)	none
Cc1c(C(=O)N2CCC(c3nc4ccccc4o3)CC2)oc2cc(Br)ccc12	none
COc1cccc(N2C(=O)NC(=NC3CCCCC3)C23CCCN(C(=O)c2ccccc2OC)C3)c1 (stereo not drawn)	none
Cc1cc(C(=O)NCCc2ccccc2)c2ccccc2n1	none
Cc1cccc2c1NC(=O)C21CC(=O)Nc2c1sc(C(=O)O)c2-c1ccccc1 (stereo not drawn)	none
O=C(Nc1ccc(F)c(Cl)c1)c1cc2n(n1)CC(c1ccc3c(c1)OCO3)OC2 (stereo not drawn)	KDM5B inhibitor 32µM
Cc1ccc(C)c(-c2cc3c(=O)n(CCNC(=O)Cc4cccs4)ccn3n2)c1	none
Cc1ccc(NC(=O)Cn2ccn3nc4c(c3c2=O)CCCCC4)c(C)c1	none
COC(=O)CSc1nc2c(c(=O)[nH]c(=O)n2C)n1Cc1ccccc1	none
CN(C)CC(=O)N1CCC2(C1)CN(C)c1ccc(C(=O)NCc3ccccc3)cc12 (stereo not drawn)	KDM5B inhibitor 35.5µM
Cc1cccc(CNC(=O)c2ccc(-c3nnc4ccc(NC(=O)C5CCC5)cn34)cc2)c1	KDM5B inhibitor 28µM
Cc1nc(N2CCCCC2)ncc1C(=O)N[C@H]1[C@H]2CCO[C@H]2[C@@H]1N(C)C	KDM5B inhibitor 22µM
CN1c2cc(C(=O)Nc3ccc(Cl)c(F)c3)ccc2C(=O)N2CCCCCC21 (stereo not drawn)	none
O=C(NCc1ccc(N2CCCC2)nc1)c1ccc(Cl)c(Cl)c1	none
O=C(CSc1nc2cc([N+](=O)[O-])ccc2o1)Nc1ccc2ccccc2c1	none
O=C(CSc1nnc(-c2ccc(Cl)cc2)n1CC1CCCO1)Nc1ccc2c(c1)OCO2 (stereo not drawn)	none
CC1=C[C@@H](CN2CCN(c3cnccn3)CC2)[C@H](C(C)C)C[C@H]1Cc1nnc(-c2ccccc2)o1	KDM5B inhibitor 28.2µM
O=C(c1cc(-n2cccn2)ccc1Cl)N1CCn2nc(CO)cc2C1	none
CN(C)c1nc2c(c(=O)[nH]1)CCN(Cc1ccccc1Br)CC2	none
O=c1c2c3c(nn2ccn1Cc1cc(F)ccc1F)CCCC3	none
O=C(c1ccoc1)N1CCC(c2noc(C3CC3)n2)C1 (stereo not drawn)	none
Clc1ccccc1C1Cn2cnc(-c3nc(-c4ccncc4)no3)c2CO1 (stereo not drawn)	none
CN(CC(=O)Nc1ccc(F)cc1)C(=O)c1cccc(S(=O)(=O)NCC2CCCO2)c1 (stereo not drawn)	none
COc1ccc(NC(=O)c2ccc3c(c2)OCCN(C2CCC2)C3)cn1	none
O=C(Nc1ccc(Br)cc1)N1CCSc2ccccc21	none
COCCN1CCC(N2CCN(C(=O)c3ccc(F)cc3)CC2)C1=O (stereo not drawn)	none
CC(C)CNC(=O)CN(c1cccc(Cl)c1Cl)S(=O)(=O)c1ccccc1	none
CCCNC(=O)c1c(C)nn(-c2cccc(C)c2)c1-n1cccc1	none
CC1(c2ccccc2)COC(c2coc3ccccc3c2=O)OC1 (stereo not drawn)	none
O=C(NCCN1CCCCCC1)c1ccc(CN2CC(=O)N3CCCCC3C2=O)cc1 (stereo not drawn)	none
COC(=O)[C@@H]1Cc2c([nH]c3ccccc23)[C@H]2C[C@@H](NCCCn3ccnc3)C[C@@H](c3ccc(Cl)c(F)c3)N21	none
CCc1ccccc1NC(=O)Cn1ccn2nc3c(c2c1=O)CCCC3	KDM5B inhibitor 35.5µM
Fc1cccc(-c2cc(-c3cn[nH]c3)c3cncn3c2)c1	KDM5B inhibitor 35.5µM
COCC(=O)N1CCc2nc(C)nc(-c3ccc(OC)cc3)c2C1	KDM5B inhibitor 31.6µM
COc1cccc(CN2CCc3nc(C)nc(-c4ccc(O)cc4)c3C2)c1	none
O=C1CCN(C(=O)c2ccsc2)CCCOCCN1	none
O=C1CCCC2=C1C(c1ccc(Cl)cc1)CC(=O)N2c1ccccc1F (stereo not drawn)	none
O=C(c1cc(F)cc(F)c1)N1C[C@@H](CO)[C@H](c2nc(C3CC3)no2)C1	none
CSc1ccc(CNC(=O)c2cc3c(=O)[nH]c(C)cn3n2)cc1	none
Cc1ccc(C(=O)N2CCN(C(c3ccc(F)cc3)c3ccc(F)cc3)CC2)o1	none
CC(=O)Nc1ccc(S(=O)(=O)Nc2nc3ccccc3nc2Nc2cccc3ccccc23)cc1	none
N#C/C(=C/c1ccoc1)c1nc(-c2ccc(C3CCCCC3)cc2)cs1	none
CCC(=O)N1CCc2ccc(C(=O)NC3CC3)cc21	none
CC(=O)Nc1ccc2c(c1)nc1n2[C@@H](CNC(=O)NC(C)C)COC1	none
Cc1cc(=O)oc2cc(OCC(=O)NC(C)(C)C)ccc12	none
COc1cccc(CCNC(=O)c2c(C)noc2-c2cc(OC)c(OC)c(OC)c2)c1	KDM5B inhibitor 28.2µM
O=C1CO[C@H]2CN(c3ncccn3)C[C@H]2N1CC1CCCCC1	KDM5B inhibitor 35.5µM
Cc1noc(C)c1C1CCCN1C(=O)Cc1nc(-c2cccnc2)n[nH]1 (stereo not drawn)	none
